Here are results for six molecules from PubChem BioAssay.

SMILES strings stand for the structures. Active and inactive are the calls of the source.

Assay [1] concerns Human papillomavirus type 1a protein E7 (residues 44-93). Nature of the assay: HPV1a E7 fragment binders on microarrays, primary screen, biochemical, small-molecule microarray, residues 44-93, 635 nm fluorescence (AID 1108).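 Further: E7 fragment applied at 1 µg/mL in TBST for 1 h at 4 C; score combines spot fluorescence with its signal to noise ratio.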 The conditions noted are these: small-molecule microarray binding, fluorescence 635 nm; higher = more signal.
A short description of assay [2]: modulators of HCV replicon luciferase signal, primary screen, HCV replication inhibitor project, Huh7 cells, luciferase reporter (AID 1109).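 Further: huh7 hepatoma cells harbouring a luciferase neomycin HCV replicon reporter; luciferase luminescence as measure of HCV replicon replication; test concentration not given here.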 The conditions noted are these: 48 h, higher = more signal.
Assay [3] has as its target Left-right determination factor 2 (Homo sapiens) (UniProt O00292). Nature of the assay: LEFTY2 binders on small-molecule microarrays, primary screen, biochemical, small-molecule microarray, 635 nm fluorescence scan (AID 1110). Particulars: LEFTY2 binding, higher = more signal.
For assay [4], the target named is Calmodulin-1 (Homo sapiens) (UniProt P0DP23). Nature of the assay: CALM1 binders on microarrays, EGTA buffer, profiling panel, biochemical, small-molecule microarray, Cy5-labelled CALM1 (AID 1111).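 Further: labelled calmodulin applied in Tris saline Tween buffer holding calcium plus EGTA and DTT.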 Particulars: Cy5-CALM1 binding fluorescence, higher = more signal.
Assay [5] has the same target. Nature of the assay: calcium-bound CALM1 binders on microarrays, profiling panel, artefact control for SMM control-protein annotation, biochemical, small-molecule microarray, Cy5-labelled CALM1, plus calcium (AID 1112).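 Further: score merges spot fluorescence with signal to noise from triplicate slides.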 The conditions noted are these: Cy5-CALM1 binding fluorescence, higher = more signal.
Assay [6] can be described thus: small-molecule microarray binders of probe aWnt5a, primary screen, biochemical, biotinylated probe, 635/667 nm fluorescence (AID 1113).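 Further: score merges 667 nm fluorescence intensity with signal-to-noise per printed feature.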 Particulars: higher = more signal.
A short description of assay [7]: small-molecule microarray binders of probe aShh, primary screen, biochemical, biotinylated probe, 635/667 nm fluorescence (AID 1114).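 Further: probe is biotin-labelled aShh protein from a stem cell growth factor screen; measures binding of labelled protein to compounds printed on the slide; score merges feature fluorescence at 667 nm with signal-to-noise.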 Particulars: higher = more signal.
A short description of assay [8]: small-molecule microarray binders of probe aNog, primary screen, biochemical, biotinylated probe, 635/667 nm fluorescence (AID 1115).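 Further: probe is biotinylated aNog protein used at 0.15 µg/mL for 1 h at 4 C; z-score combines 667 nm fluorescence of each spot with its signal to noise.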 The conditions noted are these: higher = more signal.
Assay [9] concerns the target Torsin-1A-interacting protein 1 (Homo sapiens) (UniProt Q5JTV8). Nature of the assay: LAP1 binders from COS7 cell lysate, primary screen, small-molecule microarray, 635/667 nm fluorescence (AID 1116). Particulars: COS7-hLAP1 lysate binding, 635 nm fluorescence, higher = more signal.
For assay [10], the target named is Alpha-bungarotoxin (Bungarus multicinctus) (UniProt P60615). As to the kind of experiment: alpha-bungarotoxin binders on microarray, profiling panel, artefact control for SMM control protein annotation, biochemical, small-molecule microarray, Alexa647 label, 635/667 nm fluorescence (AID 1117). The conditions noted are these: alpha-BTX-A647 binding fluorescence, higher = more signal.
Chain of Alpha-bungarotoxin (Bungarus multicinctus) (P60615 whole entry, looked up): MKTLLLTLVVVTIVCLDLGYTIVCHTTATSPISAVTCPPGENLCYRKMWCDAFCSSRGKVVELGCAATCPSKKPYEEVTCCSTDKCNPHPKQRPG

The target in assay [11] is Albumin (Bos taurus) (UniProt P02769). As to the kind of experiment: bovine serum albumin binders on microarray, profiling panel, artefact control for SMM control protein annotation, biochemical, small-molecule microarray, Alexa647 label, 635/667 nm fluorescence (AID 1118).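 Further: score merges 667 nm emission intensity and signal-to-noise per printed compound spot.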 The conditions noted are these: BSA-A647 binding, fluorescence 635 nm, higher = more signal.
Chain of Albumin (Bos taurus) (P02769 whole entry, looked up): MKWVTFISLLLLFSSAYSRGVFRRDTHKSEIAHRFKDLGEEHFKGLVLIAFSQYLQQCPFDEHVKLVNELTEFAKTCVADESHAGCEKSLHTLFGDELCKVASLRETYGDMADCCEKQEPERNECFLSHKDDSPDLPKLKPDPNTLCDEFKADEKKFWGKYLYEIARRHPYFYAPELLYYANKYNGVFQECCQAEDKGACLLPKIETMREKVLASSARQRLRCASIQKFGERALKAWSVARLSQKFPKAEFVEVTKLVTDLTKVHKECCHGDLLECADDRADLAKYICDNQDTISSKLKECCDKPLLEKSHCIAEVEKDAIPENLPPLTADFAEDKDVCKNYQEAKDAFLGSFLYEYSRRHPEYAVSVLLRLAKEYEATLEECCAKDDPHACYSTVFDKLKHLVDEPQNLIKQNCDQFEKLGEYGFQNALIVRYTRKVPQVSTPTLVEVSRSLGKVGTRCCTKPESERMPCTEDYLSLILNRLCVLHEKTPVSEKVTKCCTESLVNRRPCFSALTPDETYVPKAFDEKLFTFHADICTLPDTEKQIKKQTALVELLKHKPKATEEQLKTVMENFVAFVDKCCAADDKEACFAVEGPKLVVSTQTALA
A short description of assay [12]: small-molecule microarray binders of probe aXIP, primary screen, biochemical, NeuroSMM set, 635/667 nm fluorescence (AID 1119).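 Further: probe is the protein aXip251-270 applied at 1 µg/mL to compound-printed slides; binding of probe to printed compounds measured as 667 nm fluorescence plus signal to noise.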 Particulars: higher = more signal, called active from +8 up or from −8 down.
Assay [13] can be described thus: small-molecule binders of probe aNOTCH3, primary screen, biochemical, small-molecule microarray, 635/667 nm fluorescence (AID 1120).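 Further: probe is a biotin-tagged antibody raised against NOTCH3 rather than NOTCH3 protein; score merges spot fluorescence near 667 nm with spot signal to noise.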 The conditions noted are these: higher = more signal.
The nature of assay [14]: small-molecule binders of probe aNOTCH2, primary screen, biochemical, small-molecule microarray, 635/667 nm fluorescence (AID 1121).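 Further: score merges feature fluorescence read at 667 nm with its signal to noise.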 The conditions noted are these: higher = more signal.
For assay [15], the target named is Carbonic anhydrase 2 (Homo sapiens) (UniProt P00918). Nature of the assay: CAII small-molecule binders, profiling panel, biochemical, small-molecule microarray, Alexa647-labelled CAII (AID 1122). Particulars: CAII-A647 binding fluorescence, higher = more signal.
A short description of assay [16]: COS7 lysate on small-molecule microarray, probe aHis, 635 nm (AID 1123).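 Further: z-score combines 667nm fluorescence intensity with signal-to-noise per printed compound spot.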 Particulars: COS7 cell lysate, fluorescence, higher = more signal.
Assay [17] in a line: compound binding in COS7 lysate, probe aLAP1, primary screen, cell lysate, small-molecule microarray (AID 1124).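 Further: lysate comes from COS7 cells expressing LAP1 and is applied at 0.3 µg/mL; score merges spot fluorescence near 667 nm with signal-to-noise over triplicate slides.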 The conditions noted are these: probe aLAP1, fluorescence, higher = more signal.
Assay [18] relates to Sam68 (KHDRBS1). Nature of the assay: Sam68 small-molecule binders, primary screen, biochemical, small-molecule microarray, 635 nm fluorescence (AID 1125).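 Further: score merges 667 nm channel intensity with signal to noise over triplicate slides.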 Particulars: small-molecule microarray binding, higher = more signal.
The subject of assay [19] is Chordin-like protein 2 (CHRDL2). Nature of the assay: CHRDL2 small-molecule binders, primary screen, biochemical, small-molecule microarray, 635 nm fluorescence (AID 1126).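 Further: printed compound slides probed with Chrdl2 protein at 4 µg/mL for 1 h at 4 C; score merges 667 nm emission intensity with signal to noise over three replicate slides.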 The conditions noted are these: small-molecule microarray binding, fluorescence 635 nm; higher = more signal.
In assay [20] the target is Concanavalin-A (Canavalia ensiformis) (UniProt P02866). As to the kind of experiment: ConA small-molecule binders, primary screen, artefact control for SMM control protein annotation, biochemical, small-molecule microarray, Alexa647 label, 635 nm (AID 1127).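 Further: z combines 667 nm emission intensity with signal-to-noise across three replicate slides.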 The conditions noted are these: ConA-A647 binding fluorescence, higher = more signal.
Chain of Concanavalin-A (Canavalia ensiformis) (P02866 whole entry, looked up): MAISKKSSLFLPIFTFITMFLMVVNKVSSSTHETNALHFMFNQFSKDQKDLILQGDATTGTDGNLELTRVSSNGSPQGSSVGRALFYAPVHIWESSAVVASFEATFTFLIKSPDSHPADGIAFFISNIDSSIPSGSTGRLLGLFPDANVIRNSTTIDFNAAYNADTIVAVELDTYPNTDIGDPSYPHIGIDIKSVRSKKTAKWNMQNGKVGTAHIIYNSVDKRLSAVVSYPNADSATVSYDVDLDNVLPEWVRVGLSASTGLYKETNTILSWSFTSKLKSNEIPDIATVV

Chain of Left-right determination factor 2 (Homo sapiens) (O00292 whole entry, looked up): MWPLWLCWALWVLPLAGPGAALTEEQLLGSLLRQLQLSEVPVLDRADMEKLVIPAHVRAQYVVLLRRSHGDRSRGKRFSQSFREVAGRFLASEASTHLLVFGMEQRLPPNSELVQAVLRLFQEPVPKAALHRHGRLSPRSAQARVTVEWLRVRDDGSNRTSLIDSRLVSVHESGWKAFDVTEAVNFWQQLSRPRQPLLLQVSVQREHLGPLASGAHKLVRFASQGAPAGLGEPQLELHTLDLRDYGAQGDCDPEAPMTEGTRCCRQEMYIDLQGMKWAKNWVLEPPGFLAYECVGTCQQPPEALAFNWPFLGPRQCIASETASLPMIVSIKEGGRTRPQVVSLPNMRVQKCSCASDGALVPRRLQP
Chain of Torsin-1A-interacting protein 1 (Homo sapiens) (Q5JTV8 whole entry, looked up): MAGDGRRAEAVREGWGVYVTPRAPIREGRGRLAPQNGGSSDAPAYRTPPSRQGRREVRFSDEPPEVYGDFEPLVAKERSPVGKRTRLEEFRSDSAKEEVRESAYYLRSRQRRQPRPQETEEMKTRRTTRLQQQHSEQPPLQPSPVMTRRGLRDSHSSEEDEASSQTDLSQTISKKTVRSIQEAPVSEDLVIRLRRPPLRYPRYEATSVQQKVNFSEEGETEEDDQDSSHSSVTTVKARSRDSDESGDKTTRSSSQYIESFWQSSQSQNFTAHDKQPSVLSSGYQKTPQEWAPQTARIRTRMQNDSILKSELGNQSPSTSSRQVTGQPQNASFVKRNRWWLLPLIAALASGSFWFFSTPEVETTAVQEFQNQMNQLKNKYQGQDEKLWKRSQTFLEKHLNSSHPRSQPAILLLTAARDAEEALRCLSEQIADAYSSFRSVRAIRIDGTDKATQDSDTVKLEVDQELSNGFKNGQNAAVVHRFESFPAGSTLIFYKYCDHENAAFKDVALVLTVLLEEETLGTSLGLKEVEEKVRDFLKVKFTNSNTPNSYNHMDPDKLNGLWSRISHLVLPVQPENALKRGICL

Regarding `O=c1cccc(-c2ccccc2)o1`, the composite z-score is -0.815 in assay [1]; -0.491 in assay [3]; -0.604 in assay [4]; -0.108 in assay [5]; -0.0863 in [6]; 0.0141 in assay [7]. The composite z-score in assay [8] is -0.295; in assay [9], -0.0971; in assay [10] it was -0.0278; in [11], 0.66; in assay [13], -0.0933; in assay [14], -0.0974. For the same molecule, the composite z-score in [15] is 0.51; in [16], -0.295; in assay [17], -0.0258; in assay [18], -1.1; in [19] it was 0.223; in assay [20] it was -0.234. Moreover, the z-score in assay [2] is -0.144. The composite Z-score in assay [12] is 2.27 (inactive).
Take `COc1ccc([Si](C)(C)[C@@H]2[C@@H](CCO)O[C@]3(C(=O)N(Cc4ccc(N5C(=O)c6cccc7cccc5c67)cc4)c4ccccc43)[C@H]2C)cc1`: the composite z-score in assay [1] was -1.27; in assay [3], -0.983; in assay [4] it was 0.424; in [5], 1.09; in assay [6] it was -0.154; in assay [7] it was -0.16. Moreover, the composite z-score is 0.094 in [8]; -0.164 in assay [9]; -0.0784 in assay [10]; 0.308 in assay [11]; -0.252 in assay [13]; -0.119 in assay [14]. Besides, the composite z-score was 0.382 in assay [15]; 0.332 in assay [16]; 0.232 in [17]; -0.276 in [18]; -0.161 in [19]; -0.259 in [20]. This molecule yielded a z-score in [2] of -4.81. For the same molecule, the composite Z-score in assay [12] is 0.77 (inactive).
Consider `C=C(CCCC)C(=O)CC[C@H](OC(=O)c1ccccc1-c1ccccc1C(=O)O)c1ccc(CO)o1`, for which the composite z-score is 1.42 in assay [1]; 0.645 in [3]; 0.856 in assay [4]; -0.771 in assay [5]; -0.0458 in assay [6]; -0.108 in [7]. The composite z-score in assay [8] was 0.238; in assay [9], 0.876; in [10] it was 1.65; in assay [11], 0.734; in assay [13] it was -0.0014; in assay [14], -0.14. Moreover, the composite z-score in assay [15] was determined as 0.15; in [16], 0.455; in assay [17], 0.645; in assay [18] it was 1.29; in [19], 0.82; in assay [20], 0.933. Also, the z-score in [2] is -0.872. Besides, in assay [12], the composite Z-score was 0.0663 (inactive).
Regarding `O=C(NCC(F)(F)F)[C@@H]1c2ccccc2C(=O)N(Cc2ccccc2)[C@H]1c1ccc(CO)cc1`, the composite z-score in assay [1] is 0.337; in assay [3] it was -1.78; in assay [4], -0.189; in [5] it was 0.621; in assay [6], -0.158; in assay [7] it was -0.0849. The composite z-score in assay [8] was 0.0056; in [9] it was -0.236; in assay [10] it was -0.846; in assay [11] it was -1.27; in assay [13], -0.354; in assay [14] it was -0.0586. The composite z-score in [15] is 0.723; in [16], 1.08; in assay [17], 0.345; in assay [18], -0.141; in [19], -1.57; in assay [20], -0.331. The z-score in [2] was -0.32. Besides, the composite Z-score in [12] is 0.111 (inactive).
On to `COCCOC(=O)N1C(=O)[C@@]2(c3cc(C#CCC(C(=O)OC)C(=O)OC)ccc31)[C@H](c1ccc(OCCO)cc1)N1[C@H](c3ccccc3)[C@H](c3ccccc3)OC(=O)[C@H]1[C@@H]2C(=O)NC[C@H](O)c1ccccc1`, for which the composite z-score was 0.958 in assay [1]; 0.59 in assay [3]; 1.09 in [4]; -0.518 in assay [5]; -0.17 in assay [6]; -0.291 in [7]. Besides, the composite z-score in assay [8] was -0.202; in assay [9] it was 0.402; in assay [10], 1.18; in [11], 0.599; in assay [13] it was 0.272; in [14] it was -0.132. Further, the composite z-score in [15] came to 0.563; in assay [16], 2.42; in [17] it was 0.41; in assay [18], 1.32; in assay [19] it was 0.45; in assay [20], 1.01. The same molecule registered a z-score in [2] of -1.71. Further, the composite Z-score in assay [12] was -0.33 (inactive).
On to `COCCOC(=O)N1C(=O)[C@@]2(c3cc(C#CC4=CCCCC4)ccc31)[C@H](C(=O)N1CCN(c3ncccn3)CC1)[C@H]1C(=O)O[C@H](c3ccccc3)[C@H](c3ccccc3)N1[C@@H]2c1ccc(OCCO)cc1`, for which the composite z-score in assay [1] is 0.973; in [3], 0.819; in assay [4], 0.585; in [5] it was -0.252; in assay [6], 0.0026; in [7] it was -0.229. For the same molecule, the composite z-score is 0.749 in [8]; 1.48 in assay [9]; 0.229 in assay [10]; 0.565 in assay [11]; -0.0345 in assay [13]; 0.108 in [14]. Further, the composite z-score was determined as 0.278 in [15]; 0.676 in assay [16]; 0.358 in [17]; 1.17 in [18]; 0.926 in assay [19]; 1.04 in assay [20]. In assay [2], the z-score was -1.46. Moreover, the composite Z-score in assay [12] is -0.274 (inactive).
